Inconclusive results are not listed. A call without a number means that no potency is given here. A structure can be active in one record and inactive in another. Active and inactive are the calls of the source. Unless noted, the call rests on the fitted dose curve.

System in one assay: not listed separately
Kind of assay: qHTS assay to identify small molecule antagonists of the sonic hedgehog signaling (Shh) pathway (AID 1259369). Further: nearly all actives have a fitted effect of over 45% in size. Further: potency means the concentration at half of the fitted maximal effect. Particulars: NIH/3T3 Gli1-Luc reporter, Shh antagonist, luminescence 24 h; series mostly up to 92.4 µM. The method in brief: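 Cells are plated and held 4hr at 37 C, compounds (DMSO) are pinned in, conditioned medium is added to stimulate the pathway, and after 24hr luciferase reagent is added for 30min before luminescence is read.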
Background: In qHTS, concentration-response curves come from the screen itself.
Regarding `CC(CCc1ccc2c(c1)OCO2)NN` (configuration not stated), the Potency result is “inactive”.

For `CC(C)c1nnc2ccc(-c3ocnc3-c3cc(F)ccc3F)cn12`, the Potency was 1.09 µM (active).

With `Cc1cc(S(=O)(=O)O)ccc1N=Nc1c(O)ccc2ccccc12`, the Potency result is “inactive”.

As to `OC/C(Br)=C(\Br)CO`, the Potency result was “inactive”.

`CN1CCCN=C1/C=C/c1cccs1`: the Potency entry is “inactive”.

As for `CC1(C)C(=O)N(Br)C(=O)N1Cl`, the Potency result was “inactive”.

On to `CCC(C(=O)OCCOCCN(CC)CC)c1ccccc1` (configuration not stated), for which the Potency result is “inactive”.

Take `O=C(O)c1cccc(O)c1`: the Potency entry is “inactive”.

`NC(=O)Nc1ccc(Cl)cc1`: the Potency entry is “inactive”.

With `O=C(O)c1ccc(CO)o1`, the Potency entry is “inactive”.

For `CCCCCCOC(=O)C(C)C`, the Potency entry was “inactive”.

Take `CCCCCCCCCCCC[N+](C)(C)CCCS(=O)(=O)[O-]`: the Potency result is “inactive”.

Regarding `CCCOCCOCCO`, the Potency entry was “inactive”.

With `Cc1cc(O)c2c(O)c3c(O)cccc3cc2c1`, the Potency entry is “inactive”.

`Cn1c(=O)c2c(ncn2CC(=O)O)n(C)c1=O`: the Potency entry was “inactive”.

As for `CC#N`, the Potency result is “inactive”.

Take `CO[C@H]1O[C@H](CO)[C@@H](O)[C@H](O)[C@H]1O`: the Potency entry is “inactive”.

As for `CCOC(=O)C(C)Oc1ccc(Oc2nc3ccc(Cl)cc3o2)cc1` (configuration not stated), the Potency result was “inactive”.

`Cc1oncc1C(=O)Nc1ccc(C(F)(F)F)cc1`: the Potency was 27.3 µM (active) and inactive.

On to `CC1CN(c2cc3c(cc2F)c(=O)c(C(=O)O)cn3-c2ccc(F)cc2F)CCN1` (configuration not stated), for which the activity change, negative = inhibition is 30.3% [at 8.39 µM] (inactive).

For `COC(OC)(C(=O)c1ccccc1)c1ccccc1`, the Potency result is “inactive”.

In the case of `O=c1[nH]c2ccc(S(=O)CCN3CCC(Cc4ccc(F)cc4)CC3)cc2o1` (configuration not stated), the Potency result is “inactive”.

`Cc1nc2ccccc2s1`: the Potency entry was “inactive”.

As to `CCOCCn1c(C2CCN(CCc3ccc(C(C)(C)C(=O)O)cc3)CC2)nc2ccccc21`, the Potency entry was “inactive”.

Consider `CC(=O)Nc1ccc(N)cc1`, for which the Potency result is “inactive”.

For `CCC(=O)OC/C=C/c1ccccc1`, the Potency result is “inactive”.

In the case of `CN1CCN(c2c(F)cc3c(=O)c(C(=O)O)cn4c3c2OCN4C)CC1`, the activity change, negative = inhibition was 2.85% [at 19 µM] (inactive).

In the case of `CCC(C)=O`, the Potency entry is “inactive”.

`O=S(=O)(c1ccccc1)c1ccc(Cl)cc1`: the Potency entry is “inactive”.

Turning to `O=C(CCC1CCN(Cc2ccccc2)CC1)c1ccc2c(c1)NCCCC2`, the Potency is 10.6 µM (active).

As for `CCn1nc(C)c2c1C(=O)NCC(c1ccc(O)cc1)=N2`, the Potency is 0.0122 µM (active).

In the case of `CCc1nn(CCCN2CCN(c3cccc(Cl)c3)CC2)c(=O)n1CCOc1ccccc1`, the Potency was 15 µM (active).

On to `C[Si](NC1CCCCC1)(NC1CCCCC1)NC1CCCCC1`, for which the Potency result is “inactive”.

For `CC(C)(C)C(=O)C(Oc1ccc(Cl)cc1)n1ccnc1` (configuration not stated), the Potency result was “inactive”.

For the molecule `Cc1cc2nc3ccc(=[N+](C)C)cc-3sc2cc1N`, the Potency was 2.66 µM (active).

Turning to `CN(C)C(=O)Nc1ccc(Oc2ccc(Cl)cc2)cc1`, the Potency result is “inactive”.

Turning to `Nc1nc(Cl)nc2c1ncn2[C@@H]1O[C@H](CO)[C@@H](O)[C@@H]1F`, the Potency was 0.841 µM (active).

With `CCOc1cc(N)c(Cl)cc1C(=O)NCC1CN(Cc2ccc(F)cc2)CCO1` (configuration not stated), the Potency entry is “inactive”.

As for `CC(=O)OCC(=O)[C@H]1CC[C@H]2[C@@H]3CCC4=CC(=O)CC[C@]4(C)[C@H]3CC[C@]12C`, the Potency is 11.9 µM (active).

Regarding `Cc1cc(OI)c(C(C)C)cc1-c1cc(C(C)C)c(OI)cc1C`, the Potency result was “inactive”.

The target of the next assay is Estrogen receptor beta (Homo sapiens) (UniProt Q92731). Kind of assay: qHTS assay to identify small molecule agonists of the estrogen receptor beta (ER-beta) signaling pathway (AID 1259377; active means well fitted activation curve with a large enough effect in the signal ratio in the repeat runs, not every such curve was filed as active; the % refers to the signal ratio). Particulars: ER-beta-UAS-bla HEK293T, beta-lactamase FRET ratio, 16 h; series mostly up to 92.4 µM. The method, boiled down: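 ER-beta-UAS-bla HEK293T cells in medium with 2% charcoal-stripped FBS were exposed to compounds for 16 h at 37C. Beta-lactamase reporter activity was read as fluorescence after 2 h with LiveBLAzer B/G FRET substrate at room temperature.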
Estrogen receptor beta (Homo sapiens), sequence (Q92731 whole entry, looked up): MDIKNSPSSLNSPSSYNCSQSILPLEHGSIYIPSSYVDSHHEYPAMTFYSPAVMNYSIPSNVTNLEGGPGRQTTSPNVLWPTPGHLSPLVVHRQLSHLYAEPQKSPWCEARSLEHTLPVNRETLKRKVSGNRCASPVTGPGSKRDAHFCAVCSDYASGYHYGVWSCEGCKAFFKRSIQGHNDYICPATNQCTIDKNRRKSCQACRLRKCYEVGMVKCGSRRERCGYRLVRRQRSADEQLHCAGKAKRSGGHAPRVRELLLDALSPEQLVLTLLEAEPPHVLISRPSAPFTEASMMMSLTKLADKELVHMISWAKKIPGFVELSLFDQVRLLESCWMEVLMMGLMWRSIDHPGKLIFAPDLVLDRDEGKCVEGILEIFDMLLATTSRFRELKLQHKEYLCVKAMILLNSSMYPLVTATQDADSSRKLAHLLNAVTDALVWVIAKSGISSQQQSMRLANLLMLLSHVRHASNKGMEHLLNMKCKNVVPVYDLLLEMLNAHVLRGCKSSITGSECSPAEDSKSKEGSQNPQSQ
As for `CC(C)c1nnc2ccc(-c3ocnc3-c3cc(F)ccc3F)cn12`, the Potency entry was “inactive”.

Turning to `OC/C(Br)=C(\Br)CO`, the Potency entry is “inactive”.

Consider `CN1CCCN=C1/C=C/c1cccs1`, for which the Potency result is “inactive”.

As for `CC1(C)C(=O)N(Br)C(=O)N1Cl`, the Potency entry is “inactive”.

As to `CCC(C(=O)OCCOCCN(CC)CC)c1ccccc1` (configuration not stated), the Potency entry is “inactive”.

`O=C(O)c1cccc(O)c1`: the Potency entry was “inactive”.

For the molecule `NC(=O)Nc1ccc(Cl)cc1`, the Potency result is “inactive”.

With `CCCCCCOC(=O)C(C)C`, the Potency result is “inactive”.

Turning to `CCCCCCCCCCCC[N+](C)(C)CCCS(=O)(=O)[O-]`, the Potency result was “inactive”.

In the case of `CCCOCCOCCO`, the Potency entry was “inactive”.

Regarding `Cc1cc(O)c2c(O)c3c(O)cccc3cc2c1`, the Potency entry was “inactive”.

Regarding `Cn1c(=O)c2c(ncn2CC(=O)O)n(C)c1=O`, the Potency result is “inactive”.

As to `CC#N`, the Potency entry was “inactive”.

In the case of `CO[C@H]1O[C@H](CO)[C@@H](O)[C@H](O)[C@H]1O`, the Potency result was “inactive”.

For the molecule `CCOC(=O)C(C)Oc1ccc(Oc2nc3ccc(Cl)cc3o2)cc1` (configuration not stated), the Potency result was “inactive”.

As to `Cc1oncc1C(=O)Nc1ccc(C(F)(F)F)cc1`, the Potency result is “inactive”.

Take `CC1CN(c2cc3c(cc2F)c(=O)c(C(=O)O)cn3-c2ccc(F)cc2F)CCN1` (configuration not stated): the activation was -1.89% [at 8.39 µM] (inactive).

As for `O=c1[nH]c2ccc(S(=O)CCN3CCC(Cc4ccc(F)cc4)CC3)cc2o1` (configuration not stated), the Potency result was “inactive”.

For `CCC(=O)OC/C=C/c1ccccc1`, the Potency result is “inactive”.

In the case of `CN1CCN(c2c(F)cc3c(=O)c(C(=O)O)cn4c3c2OCN4C)CC1`, the activation was -0.625% [at 19 µM] (inactive).

On to `CCC(C)=O`, for which the Potency result was “inactive”.

As for `O=S(=O)(c1ccccc1)c1ccc(Cl)cc1`, the Potency entry is “inactive”.

Consider `O=C(CCC1CCN(Cc2ccccc2)CC1)c1ccc2c(c1)NCCCC2`, for which the Potency result is “inactive”.

`CCc1nn(CCCN2CCN(c3cccc(Cl)c3)CC2)c(=O)n1CCOc1ccccc1`: the Potency result is “inactive”.

Consider `C[Si](NC1CCCCC1)(NC1CCCCC1)NC1CCCCC1`, for which the Potency entry is “inactive”.

`CC(C)(C)C(=O)C(Oc1ccc(Cl)cc1)n1ccnc1` (configuration not stated): the Potency entry was “inactive”.

On to `Cc1cc2nc3ccc(=[N+](C)C)cc-3sc2cc1N`, for which the Potency entry is “inactive”.

With `CN(C)C(=O)Nc1ccc(Oc2ccc(Cl)cc2)cc1`, the Potency result is “inactive”.

For `Nc1nc(Cl)nc2c1ncn2[C@@H]1O[C@H](CO)[C@@H](O)[C@@H]1F`, the Potency entry is “inactive”.

For the molecule `CCOc1cc(N)c(Cl)cc1C(=O)NCC1CN(Cc2ccc(F)cc2)CCO1` (configuration not stated), the Potency entry is “inactive”.

For `CC(=O)OCC(=O)[C@H]1CC[C@H]2[C@@H]3CCC4=CC(=O)CC[C@]4(C)[C@H]3CC[C@]12C`, the Potency result was “inactive”.

On to `Cc1cc(OI)c(C(C)C)cc1-c1cc(C(C)C)c(OI)cc1C`, for which the Potency entry is “inactive”.

The record behind these values is PubChem BioAssay (Tox21).
